Assay outcomes deposited in PubChem by Sanford-Burnham Center for Chemical Genomics.
This is a sample that favours compounds with a hit; in the whole collection about 28% have one here.
CYP2C9 act: increases human cytochrome P450 2C9 activity; activation factor at 5 µM; recombinant CYP2C9, luciferin-H conversion, luminescence; active compounds read high; factor 1 = untreated enzyme, 0 = blocked; hit rate 1.4% among 96,000; AID 1024;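 active = activation factor of 2 or more for CYP2C9 at a 5 µM dose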;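 note: 0 = sulfaphenazole-blocked wells and 1 = vehicle-only wells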
CYP2C19 act: activators of human cytochrome P450 2C19. P33261. recombinant CYP2C19, luciferin-H EGE luminescence; active compounds read high; 0 = fully inhibited enzyme, 1 = untreated enzyme. activation factor at 5 µM. 96,000 tested, under 10 active. AID 1025;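 active = activation factor of at least 2 at 5 µM in the primary screen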;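 note: 0 = wells with 2.5 mM tranylcypromine and 1 = vehicle-only wells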
CYP2C19 inh: blocks human cytochrome P450 2C19. P33261. CYP2C19 Supersomes, luciferin-H EGE luminescence, 30 min. inhibition, % at 5 µM. hit rate 21% among 96,000;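 active = CYP2C19 inhibition above a set limit at 5 µM in the primary screen, cut at about 50% in these data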;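 note: plate controls were negative control wells for no effect and 2.5 mM tranylcypromine positive control for full effect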
Pyk2 oligo antag: antagonists of human Pyk2 oligomerization. Q14289. Q293 cells, Pyk2 FERM NanoBiT luminescence; active compounds read low. z-score (the deposit names both 25 µM and 10 µM). hit rate 0.83% among 99,000;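 active = Z-score of -3 or lower, scaled per plate to the spread of control and sample wells; inactive = z-score above -3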;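 note: negative z-score means lost luminescence so less FERM oligomerization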
Target sequence (Q14289 whole entry, looked up): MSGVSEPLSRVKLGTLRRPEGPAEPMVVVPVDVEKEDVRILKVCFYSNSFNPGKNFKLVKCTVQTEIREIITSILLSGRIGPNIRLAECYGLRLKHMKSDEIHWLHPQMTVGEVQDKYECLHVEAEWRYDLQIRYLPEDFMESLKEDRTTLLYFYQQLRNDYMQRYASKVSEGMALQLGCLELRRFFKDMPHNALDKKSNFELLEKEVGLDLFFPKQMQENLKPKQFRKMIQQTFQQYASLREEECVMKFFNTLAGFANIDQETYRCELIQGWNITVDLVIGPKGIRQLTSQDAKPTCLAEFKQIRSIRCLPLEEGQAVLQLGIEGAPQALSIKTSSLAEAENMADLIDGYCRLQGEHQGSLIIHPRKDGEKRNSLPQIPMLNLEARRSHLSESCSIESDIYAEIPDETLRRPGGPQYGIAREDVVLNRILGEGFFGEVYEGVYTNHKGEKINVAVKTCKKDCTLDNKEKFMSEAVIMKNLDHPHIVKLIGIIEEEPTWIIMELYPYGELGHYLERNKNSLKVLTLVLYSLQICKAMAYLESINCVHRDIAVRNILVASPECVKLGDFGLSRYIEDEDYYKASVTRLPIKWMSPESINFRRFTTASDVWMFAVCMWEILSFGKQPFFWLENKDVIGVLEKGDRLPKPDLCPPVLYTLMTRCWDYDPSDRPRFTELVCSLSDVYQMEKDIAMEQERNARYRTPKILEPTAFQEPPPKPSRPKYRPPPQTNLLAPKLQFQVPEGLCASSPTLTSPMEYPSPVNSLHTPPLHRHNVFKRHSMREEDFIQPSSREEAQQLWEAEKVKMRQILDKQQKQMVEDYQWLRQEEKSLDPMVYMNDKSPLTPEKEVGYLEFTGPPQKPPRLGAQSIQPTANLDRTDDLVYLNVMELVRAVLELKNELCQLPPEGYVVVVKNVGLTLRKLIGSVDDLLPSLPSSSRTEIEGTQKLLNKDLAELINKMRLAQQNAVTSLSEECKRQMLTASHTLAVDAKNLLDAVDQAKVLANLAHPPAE
CYP2C9 inh: human CYP2C9 inhibition; CYP2C9 Supersomes, luciferin-H conversion, luminescence; AID 777; P11712; hit rate 20% among 96,000; inhibition, % at 5 µM;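 active = blocking of liver enzyme CYP2C9 beyond about 50% at 5 µM, limit read from the data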
Starred values were filed as active, the others as inactive; · = not tested or not shown.

SMILES	CYP2C9 act	CYP2C19 act	CYP2C19 inh	Pyk2 oligo antag	CYP2C9 inh
CCOc1ccc(NS(=O)(=O)c2ccc(NC(=O)C3CCCO3)cc2)cc1 (stereo not drawn)	0.5	0.7	33	0.96	47
O=C(c1ccco1)N1CCN(c2cc(C(F)(F)F)nc3ncnn23)CC1	1.1	1	-3	-0.38	-5
CCOC(=O)CN1C(=O)C(Sc2n[nH]c(-c3ccc(O)cc3)n2)CCc2ccccc21 (stereo not drawn)	0.1	0.2	82*	-1.5	94*
COc1ccc(C2=NOC(C(=O)NCCCn3ccnc3)C2)cc1 (stereo not drawn)	0.2	0.2	84*	-0.17	84*
O=C(CNc1ccccc1)Nc1ccc(F)cc1	0.8	0.4	56*	-0.73	24
CC(C)(C)NS(=O)(=O)c1ccc(CCC(=O)NCc2cccnc2)cc1	0.1	0.6	36	-0.1	87*
CCN(C(=O)c1cccnc1)c1ccccc1	0.9	1.1	-7	0.66	5
Cc1ccc(CONC(=O)/N=C/N(C)C)cc1	0.9	0.8	16	1.3	12
CCc1cccc2c(C=C(C#N)C#N)cn(CC(=O)N3CCCC3)c12	1	1.1	-8	-0.35	-4
CN(C1CCCCC1)S(=O)(=O)Cc1ccccc1	0.8	0.5	54*	0.27	16
O=C(NCc1cccnc1)C1COc2ccccc2O1 (stereo not drawn)	1	0.7	32	-0.13	3
O=C(OC(C(=O)NCC1CCCO1)c1ccccn1)c1cccs1 (stereo not drawn)	1	0.8	21	-0.3	3
Cc1[nH]nc2c1C(c1ccc(F)cc1)C(C#N)=C(N)O2 (stereo not drawn)	0.7	0.5	48	-0.65	33
COC(=O)c1nn(C23CC4CC(CC(C4)C2)C3)c2c1C(=O)N(c1ccc(F)cc1)C2=O	1.1	1.1	-10	0.5	-5
Cc1ccc(-n2c(-c3ccncc3)nnc2-c2cccs2)cc1	·	·	·	0.49	·
O=C(Nc1cccc2ncccc12)c1cccnc1	1.3	1.1	-7	1	-26
COc1ccc(NC(C)C(=O)Nc2ccc(C(C)(C)C)cc2)cc1Cl (stereo not drawn)	0.1	0.1	94*	-1.4	90*
O=C(NCCCn1ccnc1)C(Cc1ccccc1)N1C(=O)c2ccccc2C1=O (stereo not drawn)	0.4	0.4	64*	0.18	62*
COCn1c(-c2cccc(Br)c2)nc2ccccc21	0.3	0.1	86*	-0.77	69*
O=C(O)CCC(=O)Nc1ccc(Br)cn1	1	0.5	50*	0.55	2
c1ccc(-c2nnc3sc(-c4csc5c4CCCC5)nn23)cc1	1	0.9	9	-0.75	-4
Cc1cccc(NC(=O)c2cc3n(n2)C(C(F)(F)F)CC(c2ccc4c(c2)OCO4)N3)c1 (stereo not drawn)	0.1	0.6	39	-0.05	87*
CCn1c(-c2cc3c(C(F)(F)F)nn(C)c3s2)n[nH]c1=S	0.8	0.7	31	0.73	22
COc1ccc(-c2nnc(-c3ccc(Br)o3)o2)cc1OC	0.7	0.4	56*	-0.99	31
CCC(=O)Oc1ccc(C(=O)Nc2cccc(C(=O)c3ccccc3)c2)cc1	0.3	0.3	71*	-1.7	73*
SMILES	CYP2C9 act	CYP2C19 act	CYP2C19 inh	Pyk2 oligo antag	CYP2C9 inh
CN(c1ccc(C(=O)Nc2ccccc2C(F)(F)F)cc1)S(C)(=O)=O	1	0.8	15	0.47	-2
COc1cc2ccccc2cc1C(=O)OCC(=O)N1CCOCC1	1.6	1	1	0.28	-60
Cc1ccc(-c2noc(CSc3ccccc3)n2)cc1	0.9	0.8	20	0.64	9
COc1ccc(C(=O)/C=C/Nc2ccc(C)cn2)cc1OC	·	·	·	0.73	·
Cc1nc2nc3c(c(=O)n2[nH]1)CCCC3	1.1	0.9	9	0.43	-6
O=C(Oc1cccc(Nc2ncnc3ccccc23)c1)c1ccccc1Cl	0.4	0.9	14	-1.5	57*
O=S(=O)(Nc1ccccc1Cl)c1ccc(F)cc1	0.5	0.1	89*	-0.43	51*
CC(=O)c1c[nH]c(C(=O)NCC2CCCO2)c1 (stereo not drawn)	0.9	0.3	69*	-0.16	11
c1ccc(-c2nnc3sc(-c4cc5ccccc5o4)nn23)cc1	1.1	0.8	16	0.65	-8
COc1ccc(-n2c(Cc3ccccc3)nnc2SCC(=O)N2CCCc3ccccc32)cc1	·	·	·	-1.2	·
S=C(NCCc1ccccc1)NC1CCCCCC1	0.7	0.7	34	0.42	31
Nn1c(SCC(=O)Nc2ccc3c(c2)OCO3)nnc1-c1ccccc1	0.5	0.7	28	0.32	51*
CC(C)(C)c1[nH]nc2c1C(c1ccc(OC(=O)c3ccco3)cc1)C(C#N)=C(N)O2 (stereo not drawn)	0.3	0.3	65*	-1.3	71*
COc1ccc(S(=O)(=O)N(C)CC(=O)Nc2cccc(C(C)=O)c2)cc1Cl	1.2	0.1	93*	0.05	-18
OC(COc1c(Cl)cc(Cl)cc1Cl)CN1CCCCC1 (stereo not drawn)	0.9	0.5	47	-0.34	9
CCCCCC(C)n1[nH]c(=O)cc1N (stereo not drawn)	0.8	0.9	10	-0.23	19
CC(=O)c1c(NC(=O)C(C)C)nc(C)nc1-c1ccccc1	0.4	0.6	39	-0.17	55*
CN1CCN(c2nc(NCCOC34CC5CC(CC(C5)C3)C4)nc(OCC(F)(F)F)n2)CC1	1	0.6	39	0.02	-2
COc1ccccc1NC(=O)CSc1nc(O)cc(=O)[nH]1	1.1	1.2	-18	0.8	-5
COc1ccc(CCNC(=O)CCC(=O)N2CCN(S(=O)(=O)c3ccc(Cl)cc3)CC2)cc1OC	0.9	1	0	0.83	14
O=C1c2ccccc2CCC12N=NCC2c1ccc(Br)cc1 (stereo not drawn)	0.5	0	99*	0	49
Cc1c(NC(=O)COc2ncnc3c(Cl)cc(Cl)cc23)c(=O)n(-c2ccccc2)n1C	1	0.9	10	0.34	-1
O=S(=O)(c1ccc(Cl)cc1)N1CCC(O)(c2cccnc2)CC1	1.8	0.4	57*	-0.71	-77
C=CCNc1oc(COc2ccc(C)cc2)nc1C#N	0.7	0.3	65*	·	27
COc1ccc2[nH]c(C)c(C(=O)CN3CCc4cc(OC)c(OC)cc4C3)c2c1	0.6	0.9	6	-0.77	42
CCOC(=O)c1c2n(c3ccc(OC(C)=O)cc13)CCC2	1.1	1	-1	·	-13
